Legend:
Assay in all cases: universal protein binding microarray (PBM); transcription factors of Arabidopsis thaliana; high values mean tight binding
[1] = biological target: GST-NTL6(1-168) (Arabidopsis thaliana, UniProt Q9SCK6 1-168); conditions: protein: recombinant; tags: GST; chain copies: 2; dsDNA, one strand shown
In short: (§1)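 For zinc-finger proteins, zinc acetate was added while GST-tagged NAC-domain, full-length or DNA-binding-domain proteins were induced in cells. Purification used glutathione–Sepharose 4B, and quantification used A280 or anti-GST western blot. Custom all-10-mer Agilent 4 × 180K arrays, made double-stranded by primer extension, each received a protein at 200 to 500 nM final in duplicate. Scoring covered gapped and ungapped 8-mers, with binding given as the normalised enrichment score (E-score).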

[2] = biological target: T1, GST-ANAC055(1-171) (Arabidopsis thaliana, UniProt Q9LDY8 1-171); conditions: protein: recombinant; tags: GST; chain copies: 2; dsDNA, one strand shown
T1 sequence: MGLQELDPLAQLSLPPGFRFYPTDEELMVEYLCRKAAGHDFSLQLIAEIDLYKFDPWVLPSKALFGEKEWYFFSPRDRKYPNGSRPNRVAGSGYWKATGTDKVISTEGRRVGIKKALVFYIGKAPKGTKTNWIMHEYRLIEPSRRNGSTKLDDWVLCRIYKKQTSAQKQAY
In short: as §1

[3] = biological target: T2, GST-ATAF1 NAC domain (Arabidopsis thaliana, UniProt Q39013 7-158); conditions: protein: recombinant; tags: GST; chain copies: 2; dsDNA, one strand shown
T2 sequence: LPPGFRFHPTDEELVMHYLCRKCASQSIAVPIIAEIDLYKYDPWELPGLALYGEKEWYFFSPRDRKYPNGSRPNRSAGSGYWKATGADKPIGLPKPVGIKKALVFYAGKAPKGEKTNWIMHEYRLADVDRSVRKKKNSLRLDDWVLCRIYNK
In short: as §1

[4] = biological target: T3, GST-ANAC092(1-285) full length (Arabidopsis thaliana, UniProt Q9FKA0 1-285); conditions: protein: recombinant; tags: GST; chain copies: 2; dsDNA, one strand shown
T3 sequence: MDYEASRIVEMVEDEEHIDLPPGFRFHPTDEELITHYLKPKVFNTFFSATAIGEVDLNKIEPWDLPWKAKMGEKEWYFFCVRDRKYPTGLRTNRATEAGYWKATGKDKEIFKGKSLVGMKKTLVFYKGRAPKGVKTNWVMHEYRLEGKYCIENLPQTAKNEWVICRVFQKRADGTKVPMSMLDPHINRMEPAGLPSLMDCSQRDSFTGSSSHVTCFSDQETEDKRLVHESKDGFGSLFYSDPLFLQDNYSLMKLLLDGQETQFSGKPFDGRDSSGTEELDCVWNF
In short: as §1

[5] = biological target: T4, GST-NST2(1-184) (Arabidopsis thaliana, UniProt Q9M274 1-184); conditions: protein: recombinant; tags: GST; chain copies: 2; dsDNA, one strand shown
T4 sequence: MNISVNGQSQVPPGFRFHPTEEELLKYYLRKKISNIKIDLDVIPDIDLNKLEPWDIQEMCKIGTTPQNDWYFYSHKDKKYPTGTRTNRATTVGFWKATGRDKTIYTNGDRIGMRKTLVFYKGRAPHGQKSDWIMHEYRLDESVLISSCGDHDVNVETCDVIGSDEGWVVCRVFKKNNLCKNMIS
In short: as §1

[6] = biological target: T5, GST-SND1(1-203) (Arabidopsis thaliana, UniProt Q9LPI7 1-203); conditions: protein: recombinant; tags: GST; chain copies: 2; dsDNA, one strand shown
T5 sequence: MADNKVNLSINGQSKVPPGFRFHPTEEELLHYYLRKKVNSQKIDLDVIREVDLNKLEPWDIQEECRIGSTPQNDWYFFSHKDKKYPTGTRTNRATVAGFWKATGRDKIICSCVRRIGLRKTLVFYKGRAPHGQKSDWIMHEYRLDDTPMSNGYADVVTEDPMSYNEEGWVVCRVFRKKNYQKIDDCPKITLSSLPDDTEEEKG
In short: as §1

[7] = biological target: T6, GST-VND3 NAC domain (Arabidopsis thaliana, UniProt Q9FH59 12-162); conditions: protein: recombinant; tags: GST; chain copies: 2; dsDNA, one strand shown
T6 sequence: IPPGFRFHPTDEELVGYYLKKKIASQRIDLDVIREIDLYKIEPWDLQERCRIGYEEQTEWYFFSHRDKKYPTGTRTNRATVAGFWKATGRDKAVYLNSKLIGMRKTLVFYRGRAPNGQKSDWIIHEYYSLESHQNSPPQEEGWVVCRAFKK
In short: as §1

[8] = biological target: T7, GST-VND7 NAC domain (Arabidopsis thaliana, UniProt Q9C8W9 9-158); conditions: protein: recombinant; tags: GST; chain copies: 2; dsDNA, one strand shown
T7 sequence: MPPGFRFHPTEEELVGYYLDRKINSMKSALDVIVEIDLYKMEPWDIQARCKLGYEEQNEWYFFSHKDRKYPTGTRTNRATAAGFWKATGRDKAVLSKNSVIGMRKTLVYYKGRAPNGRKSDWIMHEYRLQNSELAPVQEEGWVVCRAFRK
In short: as §1

[9] = biological target: GST-WRKY1(266-371) (Arabidopsis thaliana, UniProt Q9SI37 266-371); conditions: protein: recombinant; tags: GST; dsDNA, one strand shown
In short: as §1

[10] = biological target: T8, GST-ANAC092(1-176) (Arabidopsis thaliana, UniProt Q9FKA0 1-176); conditions: protein: recombinant; tags: GST; chain copies: 2; dsDNA, one strand shown
T8 sequence: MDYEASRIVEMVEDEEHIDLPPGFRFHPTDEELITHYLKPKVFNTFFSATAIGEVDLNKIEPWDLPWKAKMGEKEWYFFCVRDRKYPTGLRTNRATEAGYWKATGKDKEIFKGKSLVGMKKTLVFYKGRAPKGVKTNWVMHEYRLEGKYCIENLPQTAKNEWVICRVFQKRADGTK
In short: as §1

[11] = biological target: T9, GST-ANAC019 NAC domain (Arabidopsis thaliana, UniProt Q9C932 14-162); conditions: protein: recombinant; tags: GST; chain copies: 2; dsDNA, one strand shown
T9 sequence: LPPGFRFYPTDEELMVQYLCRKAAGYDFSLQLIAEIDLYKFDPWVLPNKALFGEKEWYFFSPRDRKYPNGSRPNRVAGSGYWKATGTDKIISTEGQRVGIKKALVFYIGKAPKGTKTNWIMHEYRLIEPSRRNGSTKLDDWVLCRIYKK
In short: as §1

[12] = biological target: T10, GST-NAP(1-166) (Arabidopsis thaliana, UniProt O49255 1-166); conditions: protein: recombinant; tags: GST; chain copies: 2; dsDNA, one strand shown
T10 sequence: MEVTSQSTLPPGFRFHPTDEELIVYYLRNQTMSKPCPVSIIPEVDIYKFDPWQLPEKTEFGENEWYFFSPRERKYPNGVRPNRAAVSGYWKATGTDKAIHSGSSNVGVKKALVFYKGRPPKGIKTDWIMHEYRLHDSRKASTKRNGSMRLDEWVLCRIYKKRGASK
In short: as §1

[13] = biological target: T11, GST-NTL8 NAC domain (Arabidopsis thaliana, UniProt Q9XIN7 14-156); conditions: protein: recombinant; tags: GST; chain copies: 2; dsDNA, one strand shown
T11 sequence: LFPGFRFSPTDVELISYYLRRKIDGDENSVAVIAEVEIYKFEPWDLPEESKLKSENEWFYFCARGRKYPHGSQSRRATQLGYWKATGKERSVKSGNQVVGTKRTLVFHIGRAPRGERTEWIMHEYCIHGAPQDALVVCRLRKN
In short: as §1

GST-WRKY1(266-371), sequence (Q9SI37 266-371): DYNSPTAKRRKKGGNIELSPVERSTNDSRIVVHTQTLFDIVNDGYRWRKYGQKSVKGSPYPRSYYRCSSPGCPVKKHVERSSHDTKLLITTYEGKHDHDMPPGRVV
GST-NTL6(1-168), sequence (Q9SCK6 1-168): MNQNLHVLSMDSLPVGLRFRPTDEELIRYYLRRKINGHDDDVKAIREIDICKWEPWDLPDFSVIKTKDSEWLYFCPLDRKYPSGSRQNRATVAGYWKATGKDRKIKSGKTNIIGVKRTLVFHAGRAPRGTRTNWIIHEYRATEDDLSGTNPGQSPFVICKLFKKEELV

Sequence	binding signal [1]	binding signal [2]	binding signal [3]	binding signal [4]	binding signal [5]	binding signal [6]	binding signal [7]	binding signal [8]	binding signal [9]	binding signal [10]	binding signal [11]	binding signal [12]	binding signal [13]
TAAGTCAA	0.268 E-score	0.121 E-score	0.208 E-score	0.158 E-score	0.172 E-score	0.175 E-score	0.0988 E-score	0.145 E-score	0.483 E-score				
CACGTTAA	0.0985 E-score	0.243 E-score	0.219 E-score	0.442 E-score	0.301 E-score	0.377 E-score	0.184 E-score	0.156 E-score		0.429 E-score	0.125 E-score	0.129 E-score	
ATTGCGTG		0.452 E-score	0.355 E-score	0.494 E-score	0.459 E-score	0.471 E-score	0.441 E-score	0.46 E-score	0.0947 E-score	0.494 E-score	0.466 E-score	0.458 E-score	0.188 E-score
AAAGTCAT			0.14 E-score	0.119 E-score	0.0576 E-score	0.162 E-score	0.0602 E-score	0.121 E-score	0.428 E-score			0.0502 E-score	
TAGAGTAA		0.0921 E-score	0.0567 E-score	0.263 E-score	0.216 E-score	0.401 E-score	0.117 E-score	0.128 E-score	0.0876 E-score	0.177 E-score			0.065 E-score
TAAGGTCA	0.242 E-score		0.094 E-score			0.132 E-score	0.223 E-score	0.143 E-score	0.441 E-score			0.14 E-score	0.0905 E-score
ATTCCGTG	0.129 E-score	0.448 E-score	0.3 E-score	0.401 E-score	0.251 E-score	0.135 E-score	0.386 E-score	0.41 E-score		0.408 E-score	0.438 E-score	0.329 E-score	
AACTTGAC		0.105 E-score	0.0699 E-score	0.088 E-score	0.173 E-score	0.136 E-score	0.152 E-score	0.0683 E-score	0.425 E-score	0.0775 E-score			
ACGTCACT	0.0658 E-score	0.342 E-score	0.354 E-score	0.406 E-score	0.234 E-score	0.314 E-score	0.355 E-score	0.328 E-score		0.383 E-score	0.365 E-score	0.354 E-score	
ATGTCAAC	0.0563 E-score	0.133 E-score	0.127 E-score		0.0828 E-score	0.0631 E-score	0.089 E-score	0.124 E-score	0.443 E-score			0.106 E-score	
CAACACGC		0.227 E-score	0.172 E-score	0.436 E-score	0.229 E-score	0.259 E-score	0.162 E-score	0.218 E-score	0.125 E-score	0.418 E-score	0.304 E-score	0.252 E-score	0.0505 E-score
AACGTGTA	0.0638 E-score	0.2 E-score	0.266 E-score	0.432 E-score	0.265 E-score	0.295 E-score	0.275 E-score	0.0615 E-score		0.403 E-score	0.165 E-score	0.125 E-score	
GTACGTTA	0.0779 E-score	0.226 E-score	0.325 E-score	0.426 E-score	0.316 E-score	0.415 E-score	0.253 E-score	0.148 E-score		0.42 E-score	0.0888 E-score	0.173 E-score	
ACGCAATA		0.212 E-score	0.166 E-score	0.447 E-score	0.288 E-score	0.419 E-score	0.312 E-score	0.288 E-score	0.0639 E-score	0.444 E-score	0.233 E-score	0.301 E-score	0.0551 E-score
CTTGCGTA		0.306 E-score	0.317 E-score	0.474 E-score	0.332 E-score	0.479 E-score	0.416 E-score	0.394 E-score	0.0686 E-score	0.471 E-score	0.382 E-score	0.386 E-score	0.0618 E-score
GTACGGCA		0.362 E-score	0.385 E-score	0.439 E-score	0.178 E-score	0.236 E-score	0.424 E-score	0.425 E-score	0.0953 E-score	0.395 E-score	0.451 E-score	0.342 E-score	
CAAAGTCA		0.0622 E-score		0.0505 E-score		0.0515 E-score	0.0817 E-score	0.0536 E-score	0.454 E-score				
TACGTTAA	0.14 E-score	0.154 E-score	0.243 E-score	0.432 E-score	0.321 E-score	0.462 E-score	0.249 E-score	0.173 E-score		0.43 E-score	0.0653 E-score	0.12 E-score	
AGTCAAAA			0.234 E-score	0.0672 E-score		0.111 E-score	0.104 E-score	0.0632 E-score	0.47 E-score	0.157 E-score	0.0721 E-score		
